Laboratory results: ChEMBL document CHEMBL3988442, “University of Dundee, Small-Polar-MMV Screening Library” (2021)
For some assays here: Results with a measured potency or affinity are listed apart.

Assays:
Design in all cases: scale not given: direction of the effect not stated beside the values
[1] = target: Protein translocase subunit SecA (Escherichia coli (strain K12)) (UniProt P10408); assay: Assay to Identify E. coli SecA ATPase Inhibitors; type: functional; details: 30 µM
[2] = target: T1, Ubiquitin-activating enzyme e1, putative (Leishmania donovani (strain BPK282A1)) (UniProt E9BSI1); assay: Leishmania donovani Ubiquitin Activating Enzyme (LdE1); type: functional; details: 30 µM
T1 sequence (whole entry): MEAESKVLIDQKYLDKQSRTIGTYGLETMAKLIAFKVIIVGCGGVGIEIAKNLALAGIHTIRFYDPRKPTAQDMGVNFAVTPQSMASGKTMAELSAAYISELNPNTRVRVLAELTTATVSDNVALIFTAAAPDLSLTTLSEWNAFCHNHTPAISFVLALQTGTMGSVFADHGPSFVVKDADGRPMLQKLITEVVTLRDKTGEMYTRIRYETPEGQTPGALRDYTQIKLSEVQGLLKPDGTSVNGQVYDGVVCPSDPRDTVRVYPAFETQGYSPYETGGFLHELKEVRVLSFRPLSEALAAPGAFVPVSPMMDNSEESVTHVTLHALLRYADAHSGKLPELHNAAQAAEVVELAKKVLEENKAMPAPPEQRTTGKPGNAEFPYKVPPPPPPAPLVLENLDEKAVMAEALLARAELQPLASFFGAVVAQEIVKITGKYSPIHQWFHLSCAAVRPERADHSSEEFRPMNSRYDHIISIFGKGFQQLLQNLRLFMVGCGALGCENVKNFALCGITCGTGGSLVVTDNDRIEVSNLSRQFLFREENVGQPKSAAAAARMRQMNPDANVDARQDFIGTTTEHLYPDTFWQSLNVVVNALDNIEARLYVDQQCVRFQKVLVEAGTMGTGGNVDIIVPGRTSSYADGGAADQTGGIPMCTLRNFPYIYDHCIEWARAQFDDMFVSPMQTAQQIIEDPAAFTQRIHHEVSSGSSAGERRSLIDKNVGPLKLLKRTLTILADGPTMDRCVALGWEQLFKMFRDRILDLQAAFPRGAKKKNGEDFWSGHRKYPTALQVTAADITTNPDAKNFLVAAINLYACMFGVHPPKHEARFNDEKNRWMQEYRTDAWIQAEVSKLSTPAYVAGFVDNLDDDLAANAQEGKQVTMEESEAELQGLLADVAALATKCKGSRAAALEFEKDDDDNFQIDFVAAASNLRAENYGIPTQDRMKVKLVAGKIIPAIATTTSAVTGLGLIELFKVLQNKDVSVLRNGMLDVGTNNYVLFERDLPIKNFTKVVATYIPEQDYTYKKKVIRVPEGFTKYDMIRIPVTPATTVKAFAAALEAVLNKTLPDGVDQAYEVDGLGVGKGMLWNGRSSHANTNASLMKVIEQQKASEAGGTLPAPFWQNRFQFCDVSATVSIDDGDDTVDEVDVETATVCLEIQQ

[3] = target: AMP-activated protein kinase, AMPK (Homo sapiens) (UniProt P54646+O43741+P54619+Q9UGJ0+Q9Y478+Q13131+Q9UGI9); assay: AMP-dependent Kinase enzyme assay. An in vitro enzyme assay that detects ADP turnover that is directly proportional to AMPK activity. This uses naive AMPK that is activated during the assay with MK-8722; type: functional; details: 30 µM
[4] = target: Sialic acid-binding Ig-like lectin 9 (Homo sapiens) (UniProt Q9Y336); assay: Hs-Siglec9 ALPHAscreen SOP 20170721; details: 10 µM
Sialic acid-binding Ig-like lectin 9 (Homo sapiens), sequence (Q9Y336 whole entry): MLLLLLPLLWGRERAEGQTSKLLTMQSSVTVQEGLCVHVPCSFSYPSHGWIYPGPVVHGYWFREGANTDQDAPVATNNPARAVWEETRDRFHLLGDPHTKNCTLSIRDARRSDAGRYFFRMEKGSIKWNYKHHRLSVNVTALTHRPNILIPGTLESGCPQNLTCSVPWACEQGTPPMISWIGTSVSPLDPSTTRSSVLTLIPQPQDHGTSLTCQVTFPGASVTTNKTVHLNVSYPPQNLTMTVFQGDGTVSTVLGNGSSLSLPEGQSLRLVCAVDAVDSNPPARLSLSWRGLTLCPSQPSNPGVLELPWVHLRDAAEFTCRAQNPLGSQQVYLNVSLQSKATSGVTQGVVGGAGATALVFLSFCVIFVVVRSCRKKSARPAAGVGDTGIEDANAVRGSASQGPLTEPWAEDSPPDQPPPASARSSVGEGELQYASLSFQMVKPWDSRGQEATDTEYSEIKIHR

[5] = tested on: Trypanosoma cruzi; assay: Trypanosoma cruzi phosphomannomutase and mannose-1-phosphate guanylyltransferase assay; type: functional; details: 10 µM
[6] = target: T2, Arginase-2, mitochondrial (Homo sapiens) (UniProt P78540); assay: in vitro enzyme assay to detect the production of urea directly proportional to the activity of Arginase II; type: functional; details: 33.3 µM; further: in the data most compounds retested in dose-response had high values
T2 sequence (whole entry): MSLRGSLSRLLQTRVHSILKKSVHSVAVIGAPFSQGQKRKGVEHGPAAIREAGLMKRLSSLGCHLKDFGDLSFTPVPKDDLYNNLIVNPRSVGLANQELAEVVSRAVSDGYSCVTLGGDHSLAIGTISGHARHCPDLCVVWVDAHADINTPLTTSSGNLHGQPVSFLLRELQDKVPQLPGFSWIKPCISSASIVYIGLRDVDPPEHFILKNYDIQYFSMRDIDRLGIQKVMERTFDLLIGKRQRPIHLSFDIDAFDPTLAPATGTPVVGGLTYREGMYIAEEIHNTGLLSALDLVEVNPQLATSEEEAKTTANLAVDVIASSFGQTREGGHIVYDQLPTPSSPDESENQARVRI

[7] = target: T3, Proteasome subunit beta (Trypanosoma cruzi) (UniProt O96673); assay: Trypanosoma cruzi proteasome chymotrypsin-like activity (TcProtChymo) assay.; further: in the data most compounds retested in dose-response had high values; type: functional; details: 9.37 µM
T3 sequence (whole entry): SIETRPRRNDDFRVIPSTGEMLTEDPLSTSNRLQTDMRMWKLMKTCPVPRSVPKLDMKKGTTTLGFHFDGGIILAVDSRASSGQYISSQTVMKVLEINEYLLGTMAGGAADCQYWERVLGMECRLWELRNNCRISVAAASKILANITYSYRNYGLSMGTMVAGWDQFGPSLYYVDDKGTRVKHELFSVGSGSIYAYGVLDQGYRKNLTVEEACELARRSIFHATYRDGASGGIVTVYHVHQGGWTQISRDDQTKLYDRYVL

[8] = species on record: Homo sapiens; assay: To identify inhibition of the IFN signalling (Jak-Stat) pathway via expression of an eGFP reporter gene under the control of an IFN-stimulated response element (ISRE) containing MxA promoter.; type: functional; details: 30 µM
[9] = target: T4, Tyrosyl-tRNA synthetase, putative (Trypanosoma cruzi (strain CL Brener)) (UniProt Q4DSP6); assay: Trypanosoma cruzi tyrosyl tRNA synthetase (TcYRS) _High Tyrosine SOP; type: functional; details: 30 µM; further: in the data most compounds retested in dose-response had high values
T4 sequence (whole entry): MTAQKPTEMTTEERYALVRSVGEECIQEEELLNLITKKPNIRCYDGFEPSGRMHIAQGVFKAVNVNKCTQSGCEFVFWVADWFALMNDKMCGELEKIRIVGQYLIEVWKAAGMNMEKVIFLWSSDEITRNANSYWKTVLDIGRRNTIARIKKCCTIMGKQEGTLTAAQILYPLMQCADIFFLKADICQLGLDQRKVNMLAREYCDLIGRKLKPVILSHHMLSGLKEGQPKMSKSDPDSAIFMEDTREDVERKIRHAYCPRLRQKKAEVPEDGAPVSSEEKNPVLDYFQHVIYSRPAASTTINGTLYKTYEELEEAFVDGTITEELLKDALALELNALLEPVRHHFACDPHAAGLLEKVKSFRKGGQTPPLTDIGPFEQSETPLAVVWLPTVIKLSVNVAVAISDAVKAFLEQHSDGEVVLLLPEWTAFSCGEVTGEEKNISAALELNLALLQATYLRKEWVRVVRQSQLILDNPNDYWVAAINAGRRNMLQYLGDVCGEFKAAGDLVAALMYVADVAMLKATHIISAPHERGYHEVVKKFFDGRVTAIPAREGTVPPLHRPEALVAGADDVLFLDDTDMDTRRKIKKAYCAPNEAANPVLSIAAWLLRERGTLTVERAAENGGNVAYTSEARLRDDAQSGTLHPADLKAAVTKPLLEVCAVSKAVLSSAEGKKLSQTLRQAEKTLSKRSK

[10] = target: T4, Tyrosyl-tRNA synthetase, putative (Trypanosoma cruzi (strain CL Brener)); assay: Trypanosoma cruzi tyrosyl tRNA synthetase (TcYRS) SOP; type: functional; details: 30 µM
[11] = target: Chromo domain-containing protein 1 (Saccharomyces cerevisiae (strain ATCC 204508 / S288c) (Baker's yeast)) (UniProt P32657); assay: ScCHD-1 Enzyme Inhibition Assay; type: functional; details: 30 µM; further: in the data most compounds retested in dose-response had high values
Chromo domain-containing protein 1 (Saccharomyces cerevisiae (strain ATCC 204508 / S288c) (Baker's yeast)), sequence (P32657 whole entry, the tested form may be a part): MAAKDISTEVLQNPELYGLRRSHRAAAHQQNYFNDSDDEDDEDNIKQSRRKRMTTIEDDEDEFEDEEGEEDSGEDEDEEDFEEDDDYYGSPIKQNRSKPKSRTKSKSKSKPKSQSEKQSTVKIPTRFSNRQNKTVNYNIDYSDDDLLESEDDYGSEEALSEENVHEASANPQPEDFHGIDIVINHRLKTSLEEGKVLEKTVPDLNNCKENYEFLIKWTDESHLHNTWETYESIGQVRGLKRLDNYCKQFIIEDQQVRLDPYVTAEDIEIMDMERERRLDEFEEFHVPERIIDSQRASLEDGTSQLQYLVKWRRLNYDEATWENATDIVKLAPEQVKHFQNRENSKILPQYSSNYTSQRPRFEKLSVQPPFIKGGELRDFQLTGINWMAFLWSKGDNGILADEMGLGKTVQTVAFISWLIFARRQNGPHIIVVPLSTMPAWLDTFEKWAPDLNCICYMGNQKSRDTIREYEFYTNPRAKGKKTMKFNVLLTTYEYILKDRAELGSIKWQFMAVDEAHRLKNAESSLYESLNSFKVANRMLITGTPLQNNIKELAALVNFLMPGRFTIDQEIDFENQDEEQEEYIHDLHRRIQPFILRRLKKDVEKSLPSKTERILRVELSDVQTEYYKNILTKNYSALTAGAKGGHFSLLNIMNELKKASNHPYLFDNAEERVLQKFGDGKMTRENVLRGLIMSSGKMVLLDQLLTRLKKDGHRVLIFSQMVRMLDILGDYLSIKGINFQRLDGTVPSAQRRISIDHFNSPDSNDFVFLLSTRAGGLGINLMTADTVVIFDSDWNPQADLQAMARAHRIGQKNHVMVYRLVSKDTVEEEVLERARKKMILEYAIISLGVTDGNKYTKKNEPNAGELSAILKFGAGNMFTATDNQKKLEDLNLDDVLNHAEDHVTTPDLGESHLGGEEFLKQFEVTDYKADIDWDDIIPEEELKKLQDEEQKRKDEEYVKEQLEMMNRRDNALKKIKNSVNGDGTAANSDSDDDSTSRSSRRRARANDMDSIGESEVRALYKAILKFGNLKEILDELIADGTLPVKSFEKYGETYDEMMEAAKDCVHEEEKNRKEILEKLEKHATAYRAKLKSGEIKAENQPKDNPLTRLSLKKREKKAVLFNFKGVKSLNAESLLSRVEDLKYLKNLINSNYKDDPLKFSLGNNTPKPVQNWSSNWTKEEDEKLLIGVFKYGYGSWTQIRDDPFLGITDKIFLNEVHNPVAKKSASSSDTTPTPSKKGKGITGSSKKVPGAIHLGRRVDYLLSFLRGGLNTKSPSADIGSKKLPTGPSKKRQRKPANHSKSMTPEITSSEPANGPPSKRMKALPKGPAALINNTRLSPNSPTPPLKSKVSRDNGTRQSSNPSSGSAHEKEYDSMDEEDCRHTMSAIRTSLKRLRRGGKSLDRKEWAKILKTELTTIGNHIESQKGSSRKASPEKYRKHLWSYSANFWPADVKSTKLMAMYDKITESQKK

Protein translocase subunit SecA (Escherichia coli (strain K12)), sequence (P10408 whole entry): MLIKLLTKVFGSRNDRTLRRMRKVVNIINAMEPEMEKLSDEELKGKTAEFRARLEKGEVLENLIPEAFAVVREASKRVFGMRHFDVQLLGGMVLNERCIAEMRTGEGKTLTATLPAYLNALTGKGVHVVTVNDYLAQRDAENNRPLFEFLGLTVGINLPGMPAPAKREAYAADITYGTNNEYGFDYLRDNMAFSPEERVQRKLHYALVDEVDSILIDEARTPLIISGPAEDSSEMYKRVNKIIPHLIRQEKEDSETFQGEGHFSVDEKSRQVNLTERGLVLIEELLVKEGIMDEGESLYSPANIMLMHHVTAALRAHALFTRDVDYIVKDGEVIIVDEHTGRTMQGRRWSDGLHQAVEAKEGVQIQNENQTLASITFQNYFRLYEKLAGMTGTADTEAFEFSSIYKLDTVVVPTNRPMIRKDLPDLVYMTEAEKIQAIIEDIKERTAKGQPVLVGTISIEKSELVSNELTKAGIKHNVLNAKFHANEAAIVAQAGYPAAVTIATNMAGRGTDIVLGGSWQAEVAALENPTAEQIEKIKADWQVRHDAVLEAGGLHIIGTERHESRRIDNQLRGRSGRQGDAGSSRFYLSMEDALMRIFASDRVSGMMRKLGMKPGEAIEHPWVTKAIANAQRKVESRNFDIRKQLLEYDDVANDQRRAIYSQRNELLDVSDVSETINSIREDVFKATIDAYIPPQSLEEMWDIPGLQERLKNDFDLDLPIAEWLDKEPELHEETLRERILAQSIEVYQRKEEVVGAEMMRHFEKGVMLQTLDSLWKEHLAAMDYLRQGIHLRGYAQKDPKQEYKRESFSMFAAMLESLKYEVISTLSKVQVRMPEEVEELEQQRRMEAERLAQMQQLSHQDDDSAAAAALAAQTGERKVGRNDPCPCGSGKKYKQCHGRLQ

| SMILES | Percent Effect [1] [%] | Percent Effect [2] [%] | Percent Effect [3] [%] | Percent Effect [4] [%] | Percent Effect [5] [%] | Percent Effect [6] [%] | Percent Effect [7] [%] | Percent Effect [8] [%] | Percent Effect [9] [%] | Percent Effect [10] [%] | Percent Effect [11] [%] |
| --- | --- | --- | --- | --- | --- | --- | --- | --- | --- | --- | --- |
| CCC(=O)N1CC[C@@H](c2ccc3ccccc3c2)[C@H](O)C1 | -3.58 | 8 | -2.44 | 14.3 | 5.94 | 24 | 16.2 | 11.8 | 4.92 | 11.1 | -8.24 |
| Cc1ccc(=O)n(CC2(O)CCN(Cc3ccsc3)CC2)n1 | 1.03 | 1.35 | 9.78 | -1.02 | -4.74 | 3.02 | 12.9 | 2.32 | 7.53 | 9.09 | -6.08 |
| COc1ccc(F)c(CN2CCC3(CCC(=O)N(CC(N)=O)C3)CC2)c1 | -4.11 | 5.33 | -12.6 | -1.01 | -3.02 | -3.12 | 12.4 | 36.4 | 6.01 | 8.64 | -5.79 |
| O=C(CC1CC1)NCc1cn2c(n1)CN(C(=O)c1cccnc1)CC2 | -2.41 | 8 | 8.62 | 2.88 | -7.28 | 1.17 | 2.73 | 9.61 | 0 | 8.97 | 3.52 |
| Cc1nc(C)n(C2CCCN(C(=O)c3csc(C(C)C)n3)C2)n1 (stereo unspecified) | -5.33 | 29.7 | -10.5 | 12.2 | 8.4 | -10.4 | 8.83 | 14.5 | 8.37 | 28.4 | -17.4 |
| CCOCC1CN(Cc2cccc(C#N)c2)Cc2nccn2C1 (stereo unspecified) | -3.99 | -5.48 | 2.91 | 1.44 | -2.38 | -2 | 12.4 | -1.58 | 4.17 | 3.7 | -1.98 |
| CC(C)c1nc(CCNC(=O)NCc2ccnc(N(C)C)c2)cs1 | -3.48 | 6.33 | 8.79 | 4.61 | -0.103 | 5.81 | 9.43 | 12.5 | 1.04 | 5.06 | -13 |
| Cc1cc(C(=O)N2CC[C@@H]3CN(c4ncccn4)CCO[C@@H]3C2)c(C)o1 | -0.56 | 16.2 | -3.77 | -14.6 | 0.0978 | 6.69 | 29 | -4.39 | 6.49 | 20.5 | -4.19 |
| O=C(CN1C=Nc2ccccc2S1(=O)=O)NCCc1cccs1 | -6.39 | 13.2 | -6.07 | 5.67 | 3.08 | 5.04 | 9.56 | 5.08 | 8.37 | 25.9 | -10.2 |
| NCCn1nc(C2CCN(Cc3ccc(Cl)c(Cl)c3)C2)c2nccnc21 (stereo unspecified) | -3.22 | -14.9 | 7.43 | 0.383 | 2.37 | -4.41 | 8.74 | 7.68 | 1.07 | -1.3 | -23.3 |
| COc1cc(C)nc(N2CCN(C(=O)c3ccc[nH]3)CC2)n1 | -5.18 | 10.8 | -2.76 | 14.9 | 3.68 | -5.21 | 4.14 | 17.1 | 1.48 | 6.17 | -10.1 |
| CCc1noc(C(C)N2CCC(NC(=O)c3ccc(C)s3)CC2)n1 (stereo unspecified) | -3.18 | 7.79 | 2.15 | 19.9 | 2.65 | 2.76 | 12.3 | 17.6 | 4.3 | 11.1 | -0.98 |
| CC(C)CN(C)c1ccc(C(=O)N2CCCC2c2cnn(C)c2)cn1 (stereo unspecified) | -0.585 | 5.26 | -6.48 | -6.28 | 3.46 | 1.44 | 8.71 | 11.2 | 7.39 | 23.5 | -10.4 |
| CSc1ncccc1C(=O)N1CCC(c2nc3c(C)cccc3[nH]2)CC1 | -5.33 | 20.8 | 6.84 | 10.4 | 3.83 | -5.52 | 16.1 | 3.12 | 7.53 | 13.6 | -10.4 |
| COCCN1CCc2cc(C(=O)N(C)C)c(NC(C)C)nc2CC1 | -0.676 | 8.11 | -3.33 | -5.3 | -2.25 | 0.248 | 0.429 | -3.78 | -10.8 | 3.7 | -3.16 |
| CN(C)CCOCC1CN(C(=O)[C@H]2CCCO2)Cc2ccnn2C1 (stereo partly specified) | -0.666 | 0 | -0.823 | 5.06 | -1.35 | -46.1 | 2.91 | -2.46 | 1.04 | -55 | 3.03 |
